Test systems include SR leukemia; RPMI-8226 leukemia; OVCAR-8 ovarian; OVCAR-5 ovarian; OVCAR-4 ovarian; SK-OV-3 ovarian; OVCAR-3 ovarian; HS 578T breast; NCI/ADR-RES ovarian; T-47D breast; BT-549 breast; MDA-MB-435 melanoma; SW-620 colon; MCF7 breast; HCT-116 colon; HCC-2998 colon; KM12 colon; IGROV1 ovarian.
What all share (assay): NCI-60 one-dose screen, 48 h (100 = growth as untreated, 0 = no growth, -100 = all killed)
What all share (conditions): 10 µM

This is part of a sample that, as a whole, favours compounds with a hit. Of some 83,000 tested, about 20% had one in any assay.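 Results are percent growth after 48 hours of single-concentration exposure. 100 means growth as in untreated cells, lower positive values show inhibition; negative values down to -100 show cell death.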 Values without a mark were called inactive. Activity calls are given as the source filed them. How the source made its calls: active means growth percent below 10; inactive means the rest.

Turning to `O=C(NCCc1nccs1)c1cnc2c(S)cccc2c1`, the growth in the test with SR leukemia is 14.6%; in the test on RPMI-8226 leukemia, 26.2%; in the test on OVCAR-8 ovarian it was 29.3%; with OVCAR-5 ovarian it was 75.2%; with OVCAR-4 ovarian, 27.1%; in the test on SK-OV-3 ovarian, 20.1%. Moreover, the growth was 5.69% (active) in the test with OVCAR-3 ovarian; 21.5% with HS 578T breast; 5.32% (active) in the test on NCI/ADR-RES ovarian; 10.8% in the test with T-47D breast; 48.1% with BT-549 breast; 26.4% with MDA-MB-435 melanoma. Also, the growth with SW-620 colon is 4.05% (active); in the test on MCF7 breast, -3.22% (active); in the test on HCT-116 colon, 2.16% (active); with HCC-2998 colon, 35.5%; in the test with KM12 colon, 19.6%.

On to `COc1ccc(-c2[nH]ncc2-c2cc(OC)c(OC)c(OC)c2)cc1`, for which the growth with SR leukemia is 0.125% (active); in the test on RPMI-8226 leukemia, 0.214% (active); with OVCAR-8 ovarian, 9.19% (active); in the test on OVCAR-5 ovarian, 20.7%; with OVCAR-4 ovarian, 26.8%; in the test on SK-OV-3 ovarian, -0.205% (active). For the same molecule, the growth was -17.5% (active) in the test with OVCAR-3 ovarian; 16.1% in the test on HS 578T breast; 14.5% in the test with NCI/ADR-RES ovarian; 58.1% with T-47D breast; -6.65% (active) in the test on BT-549 breast; -48% (active) in the test with MDA-MB-435 melanoma. In addition, the growth in the test with SW-620 colon is 23.6%; with MCF7 breast it was 6.61% (active); in the test with HCT-116 colon, 2.61% (active); in the test on HCC-2998 colon, -3.98% (active); in the test on KM12 colon, -8.7% (active).

Regarding `COc1ccc(-c2nc(-c3nc4ccc(OC)cc4[nH]3)c3ccccn23)cc1`, the growth is 32.4% in the test with SR leukemia; 3.21% (active) in the test on RPMI-8226 leukemia; 30.8% in the test on OVCAR-8 ovarian; 89.7% in the test on OVCAR-5 ovarian; 50.5% with OVCAR-4 ovarian; 92.3% with SK-OV-3 ovarian. Also, the growth was 81.8% with OVCAR-3 ovarian; 80% with HS 578T breast; 50.9% with NCI/ADR-RES ovarian; 36.7% with T-47D breast; 77.6% in the test with BT-549 breast; 81.5% in the test on MDA-MB-435 melanoma. Also, the growth with SW-620 colon was 93.3%; in the test with MCF7 breast it was 69.4%; with HCT-116 colon it was 66.4%; with HCC-2998 colon, 86.4%.

With `CCCCC(CC#N)(CCC)CCC`, the growth in the test with SR leukemia was 93.6%; in the test on RPMI-8226 leukemia, 100%; in the test with OVCAR-8 ovarian, 104%; in the test with OVCAR-5 ovarian it was 104%; with OVCAR-4 ovarian it was 93.2%; with SK-OV-3 ovarian, 94.8%. The growth with OVCAR-3 ovarian was 106%; in the test with HS 578T breast, 113%; in the test on NCI/ADR-RES ovarian it was 97.7%; with T-47D breast, 100%; in the test with BT-549 breast, 98.5%; in the test with MDA-MB-435 melanoma it was 99.4%. The growth was 108% in the test on SW-620 colon; 98.4% in the test with MCF7 breast; 106% in the test with HCT-116 colon; 96.3% in the test on HCC-2998 colon; 107% in the test on KM12 colon.

On to `Cc1cc(C)c2nc(C)c(C)[n+]([O-])c2c1`, for which the growth is 82.3% with SR leukemia; 90.7% with RPMI-8226 leukemia; 94% with OVCAR-8 ovarian; 99.6% in the test with OVCAR-5 ovarian; 107% with OVCAR-4 ovarian; 85.4% with SK-OV-3 ovarian. The growth with OVCAR-3 ovarian is 110%; in the test on HS 578T breast, 112%; in the test on NCI/ADR-RES ovarian it was 104%; with T-47D breast it was 94.9%; in the test on BT-549 breast, 106%; with MDA-MB-435 melanoma, 111%. Moreover, the growth in the test with SW-620 colon is 114%; in the test with MCF7 breast it was 95.6%; in the test on HCT-116 colon, 97.3%; in the test with HCC-2998 colon it was 97.9%; in the test with KM12 colon it was 106%.

As for `CN(C)Cc1cccs1`, the growth with SR leukemia was 114%; with RPMI-8226 leukemia, 102%; in the test with OVCAR-8 ovarian, 97%; in the test on OVCAR-5 ovarian it was 98.5%; in the test with OVCAR-4 ovarian, 109%; with SK-OV-3 ovarian, 87.8%. Further, the growth was 101% in the test on OVCAR-3 ovarian; 102% in the test on HS 578T breast; 101% with NCI/ADR-RES ovarian; 83.9% with T-47D breast; 96.6% in the test with BT-549 breast; 118% with MDA-MB-435 melanoma. Further, the growth is 108% with SW-620 colon; 103% in the test on MCF7 breast; 89% with HCT-116 colon; 96.6% with HCC-2998 colon; 101% in the test on KM12 colon.

With `O=c1oc2c3ccc4cnccc4c3[nH]c2c2ccccc12`, the growth was -51.3% (active) in the test on SR leukemia; -21.8% (active) with RPMI-8226 leukemia; 24.3% in the test on OVCAR-8 ovarian; 46.8% with OVCAR-5 ovarian; 25.2% with OVCAR-4 ovarian; 89.1% with SK-OV-3 ovarian. For the same molecule, the growth in the test with IGROV1 ovarian is 21.2%; in the test with OVCAR-3 ovarian, 38.2%; with NCI/ADR-RES ovarian, 71.5%; in the test on T-47D breast, -8.53% (active); with BT-549 breast, 32.7%; in the test on MDA-MB-435 melanoma it was -69.8% (active). For the same molecule, the growth in the test with SW-620 colon is 3.35% (active); in the test with MCF7 breast, -12.3% (active); in the test on HCT-116 colon it was -14.5% (active); in the test on KM12 colon it was 28.2%.

Regarding `COc1ccc(C(C)=O)cc1N1C(=O)C2C(C1=O)C1(c3ccccc3)C(=O)C2(c2ccccc2)C(c2ccc(C)cc2)=C1c1ccc(C)cc1` (stereo not drawn), the growth in the test with SR leukemia is 8.77% (active); with RPMI-8226 leukemia, 17.2%; in the test on OVCAR-8 ovarian, 14.5%; in the test on OVCAR-5 ovarian, 55.7%; in the test on OVCAR-4 ovarian, 26.2%; in the test on SK-OV-3 ovarian, 32.2%. Moreover, the growth was 21.4% in the test on OVCAR-3 ovarian; 80.7% with HS 578T breast; 12.7% in the test with NCI/ADR-RES ovarian; 32.3% in the test with T-47D breast; 38.4% with BT-549 breast; 35.6% with MDA-MB-435 melanoma. The growth in the test with SW-620 colon was 27.1%; with MCF7 breast, 15.6%; in the test with HCT-116 colon, 24.3%; in the test with HCC-2998 colon it was 46.6%.

(Values after PubChem BioAssay (NCI).)
